Among the data in PubChem BioAssay are composite z-score and z-score values, retold here.

In assay [1] the test system is Plasmodium falciparum Sir2 (PF13_0152, Sir2A). The assay is described as follows: Plasmodium falciparum Sir2A binding compounds – biochemical, small-molecule microarray, 635 nm fluorescence, primary screen (AID 1098).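 Note: score merges spot fluorescence intensity with its signal-to-noise ratio.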 The note with it: fluorescence 635 nm, higher = more signal.
Assay [2] can be described thus: probe aDKK1 binding to arrayed compounds – biochemical, biotinylated probe, 635/667 nm fluorescence, primary screen (AID 1099).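 Note: score merges 667nm spot fluorescence with signal to noise across triplicate slides; reference of the scale not given here.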 Particulars: small-molecule microarray, higher = more signal.
Assay [3] is described as follows: probe aCHRDL2 binding to arrayed compounds – biochemical, biotinylated probe, 635/667 nm fluorescence, primary screen (AID 1100). Particulars: small-molecule microarray, higher = more signal.
Assay [4] can be described thus: change in splice reporter luminescence, either direction, cell-based, HEK293, spliceosome inhibition project, primary screen (AID 1101).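 Note: HEK293 cells carrying a splicing-competent luciferase reporter gene; test concentration not given here.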 The note with it: HEK293 splicing luciferase reporter, 24 h, higher = more signal, called active from +8 up or from −8 down. (In a reporter assay the amount or activity of a reporter protein is the signal.)
The target in assay [5] is Fibroblast growth factor 10 (Homo sapiens) (UniProt O15520). Description: compounds binding fibroblast growth factor 10 – biochemical, small-molecule microarray, 635 nm fluorescence, primary screen (AID 1102). The note with it: FGF10 binding, fluorescence 635 nm, higher = more signal.
In assay [6] the test system is glycogen synthase kinase-3 (GSK3A per assay name; protocol says GSK3B). Description: compounds binding glycogen synthase kinase-3 – biochemical, small-molecule microarray, 635 nm fluorescence, GSK3A, primary screen (AID 1103). Note: the record names both GSK3A and GSK3B. Particulars: fluorescence 635 nm, higher = more signal.
The target of assay [7] is Epidermal growth factor receptor (Homo sapiens) (UniProt P00533). The assay is described as follows: compounds binding epidermal growth factor receptor – biochemical, small-molecule microarray, 635 nm fluorescence, primary screen (AID 1104).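 Note: score merges 667 nm emission intensity with spot signal to noise over triplicate slides.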 Particulars: EGFR binding, higher = more signal.
Assay [8] deals with Follistatin-related protein 3 (Homo sapiens) (UniProt O95633). Description: compounds binding follistatin-related protein 3 – biochemical, small-molecule microarray, 635 nm fluorescence, primary screen (AID 1105).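 Note: score merges emission near 667 nm and signal to noise per printed spot across three slides.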 The note with it: FSTL3 binding, higher = more signal.
In assay [9] the target is Dickkopf-related protein 1 (Homo sapiens) (UniProt O94907). Description: small molecules binding DKK1 protein – biochemical, small-molecule microarray, 635 nm fluorescence scan, primary screen (AID 1106).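 Note: score merges emission near 667 nm with signal to noise over three replicate slides.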 Particulars: higher = more signal.
The subject of assay [10] is Inhibin beta A chain (activin A). The assay is described as follows: small molecules binding activin A – biochemical, small-molecule microarray, 635 nm fluorescence scan, primary screen (AID 1107).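 Note: mouse activin A protein probed at 4.33 µg/mL on printed slides; score merges bound-protein fluorescence near 667 nm with spot signal-to-noise.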 The note with it: INHBA, higher = more signal.

The structures appear in SMILES notation. Calls of active or inactive are those of the source.

Sequence of Dickkopf-related protein 1 (Homo sapiens) (O94907 whole entry, looked up): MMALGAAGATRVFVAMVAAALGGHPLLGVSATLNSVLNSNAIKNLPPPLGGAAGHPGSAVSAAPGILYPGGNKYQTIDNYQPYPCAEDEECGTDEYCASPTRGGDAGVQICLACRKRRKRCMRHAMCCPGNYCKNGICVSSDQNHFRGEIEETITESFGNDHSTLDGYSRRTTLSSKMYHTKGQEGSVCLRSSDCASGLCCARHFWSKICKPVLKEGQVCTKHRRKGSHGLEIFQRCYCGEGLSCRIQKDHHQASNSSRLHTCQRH
Sequence of Epidermal growth factor receptor (Homo sapiens) (P00533 whole entry, looked up): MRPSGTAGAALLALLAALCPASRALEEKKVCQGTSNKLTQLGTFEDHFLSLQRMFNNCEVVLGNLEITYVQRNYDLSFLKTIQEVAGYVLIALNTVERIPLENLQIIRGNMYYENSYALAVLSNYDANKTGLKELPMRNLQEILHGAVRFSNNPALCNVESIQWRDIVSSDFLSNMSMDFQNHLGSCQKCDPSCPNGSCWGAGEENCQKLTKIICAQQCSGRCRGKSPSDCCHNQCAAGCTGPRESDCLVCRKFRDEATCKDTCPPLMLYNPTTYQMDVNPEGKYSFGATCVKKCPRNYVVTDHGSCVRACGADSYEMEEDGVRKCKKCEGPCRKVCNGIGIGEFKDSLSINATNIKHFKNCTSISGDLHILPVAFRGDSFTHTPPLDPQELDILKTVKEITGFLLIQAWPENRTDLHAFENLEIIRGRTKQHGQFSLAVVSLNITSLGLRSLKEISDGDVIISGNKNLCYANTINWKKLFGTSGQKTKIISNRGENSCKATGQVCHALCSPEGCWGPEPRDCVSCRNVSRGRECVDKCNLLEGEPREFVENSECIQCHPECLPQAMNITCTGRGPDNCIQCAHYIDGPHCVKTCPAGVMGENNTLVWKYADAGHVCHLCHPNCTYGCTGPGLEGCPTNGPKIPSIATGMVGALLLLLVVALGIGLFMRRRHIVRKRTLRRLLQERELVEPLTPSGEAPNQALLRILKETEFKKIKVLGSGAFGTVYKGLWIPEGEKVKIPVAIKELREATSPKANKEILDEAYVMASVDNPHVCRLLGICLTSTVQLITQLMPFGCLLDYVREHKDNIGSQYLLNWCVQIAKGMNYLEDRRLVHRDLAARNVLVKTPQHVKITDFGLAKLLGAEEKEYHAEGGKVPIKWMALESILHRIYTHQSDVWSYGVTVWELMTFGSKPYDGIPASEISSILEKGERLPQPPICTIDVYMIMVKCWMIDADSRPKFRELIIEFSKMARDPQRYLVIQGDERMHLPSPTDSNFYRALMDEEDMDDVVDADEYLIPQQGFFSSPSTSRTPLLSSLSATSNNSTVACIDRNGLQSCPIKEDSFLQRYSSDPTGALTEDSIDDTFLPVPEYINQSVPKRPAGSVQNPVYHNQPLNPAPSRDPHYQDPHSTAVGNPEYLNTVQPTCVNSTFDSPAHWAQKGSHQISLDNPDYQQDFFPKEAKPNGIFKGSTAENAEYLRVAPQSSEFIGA
Sequence of Follistatin-related protein 3 (Homo sapiens) (O95633 whole entry, looked up): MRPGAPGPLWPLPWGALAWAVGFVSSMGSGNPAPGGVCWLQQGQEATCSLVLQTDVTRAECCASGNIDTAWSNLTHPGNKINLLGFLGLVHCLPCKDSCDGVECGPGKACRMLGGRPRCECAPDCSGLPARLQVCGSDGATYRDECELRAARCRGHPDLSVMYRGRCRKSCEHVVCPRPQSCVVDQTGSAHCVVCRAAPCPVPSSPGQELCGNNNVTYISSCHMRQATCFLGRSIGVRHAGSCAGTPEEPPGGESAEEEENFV
Sequence of Fibroblast growth factor 10 (Homo sapiens) (O15520 whole entry, looked up): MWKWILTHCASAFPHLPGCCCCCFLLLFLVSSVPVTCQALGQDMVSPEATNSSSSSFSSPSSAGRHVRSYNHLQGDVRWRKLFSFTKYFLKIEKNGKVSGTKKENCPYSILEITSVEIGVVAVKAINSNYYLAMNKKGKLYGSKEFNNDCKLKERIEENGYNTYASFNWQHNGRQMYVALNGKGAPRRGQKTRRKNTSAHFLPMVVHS

Consider `C=CCOC(=O)[C@@H]1[C@H]2C(=O)O[C@H](c3ccccc3)[C@H](c3ccccc3)N2[C@H](c2ccc(OCCOC(=O)[C@H]3C[C@H]4C(=O)N[C@@H](CCCC[N+](C)(C)C)C(=O)N4[C@H]3c3ccc(O)cc3)cc2)[C@@]12C(=O)Nc1ccc(I)cc12`, for which the composite z-score in [1] is 1.6; in [2], -0.144; in assay [3], -0.248; in assay [5] it was 1.46; in assay [6], 1.33; in assay [7], 1.18. The composite z-score is 1.51 in assay [8], 1.03 in assay [9] and 0.467 in [10]. Besides, the z-score in assay [4] was -0.178 (inactive).

In the case of `CC(=O)N1Cc2ccccc2C[C@]2(N=C(c3ccc(OCCCO)cc3)O[C@@H]2c2ccccc2)C1=O`, the composite z-score in assay [1] came to 1.55; in assay [2], 0.835; in assay [3], 1.05; in assay [5], 0.897; in assay [6], 1.26; in assay [7] it was 0.17. Also, the composite z-score in [8] was determined as 0.33; in [9] it was 0.275; in assay [10], 0.503. Besides, the z-score in assay [4] is -2.31 (inactive).

Regarding `COC(=O)[C@]1(CCS(=O)(=O)c2ccccc2)N=C(c2ccc(OCCCO)cc2)O[C@@H]1c1ccccc1CN=[N+]=[N-]`, the composite z-score in assay [1] stood at 1.24; in assay [2], 0.366; in assay [3], 0.763; in assay [5], 0.63; in assay [6], 1.28; in [7] it was 0.231. Further, the results for the composite z-score in assay [8], in [9] and in assay [10] were 0.702, 0.0636 and 0.681, respectively. Also, in assay [4], the z-score was 1.08 (inactive).

On to `CC(=O)n1cc(C(O)C2C=CC3C(=O)N(c4ccccc4)C(=O)C3N2Nc2ccccc2)c2ccccc21` (stereo not given), for which the composite z-score is 0.454 in [1]; 1.81 in [2]; 1.52 in assay [3]; 0.833 in [5]; -0.669 in assay [6]; 0.444 in [7]. Moreover, the figures for the composite z-score in assay [8], in assay [9] and in assay [10] were 1.19, 0.325 and 1.93, respectively. In addition, in [4], the z-score is -1.22 (inactive).

`COCCCNC(=O)[C@]1(Cc2ccccc2CN=[N+]=[N-])N=C(c2ccc(OCCCO)cc2)O[C@@H]1c1ccccc1`: the composite z-score was 0.465 in assay [1]; 0.383 in [2]; 0.775 in [3]; 0.573 in assay [5]; 0.778 in assay [6]; -0.251 in assay [7]. The composite z-score is 0.317 in assay [8], -0.817 in assay [9] and 0.493 in assay [10]. The z-score in assay [4] is -0.697 (inactive).

Take `[N-]=[N+]=NCc1ccccc1C[C@@]1(C(=O)N2CCCCC2)N=C(c2ccc(OCCCO)cc2)O[C@@H]1c1ccccc1N=[N+]=[N-]`: the composite z-score was 0.679 in assay [1]; 0.885 in [2]; 0.689 in [3]; 0.128 in assay [5]; 0.293 in assay [6]; 0.13 in [7]. Moreover, the composite z-score was -0.16 in [8], -0.276 in [9] and 1.19 in assay [10]. Besides, in assay [4], the z-score is -0.428 (inactive).

As to `COc1ccc(NN2C(C(O)c3ccco3)C=CC3C(=O)N(C4CCCCC4)C(=O)C32)cc1` (stereo not given), the composite z-score turned out to be 1.39 in assay [1]; 0.456 in [2]; 0.689 in assay [3]; 1.35 in assay [5]; 1.32 in assay [6]; 0.423 in assay [7]. Further, the composite z-score worked out at 1.49 in assay [8], 0.0006 in assay [9] and 0.725 in assay [10]. Also, the z-score in [4] was 0.157 (inactive).

Consider `CC(C)CNC(=O)[C@@H]1c2ccccc2C(=O)N(Cc2cc(F)cc(C(F)(F)F)c2)[C@H]1c1ccc(CO)cc1`, for which the composite z-score is 0.311 in assay [1]; 0.806 in assay [2]; 1.01 in assay [3]; 0.301 in assay [5]; 0.13 in [6]; -0.315 in assay [7]. The composite z-score in assay [8] turned out to be 0.328; in assay [9], 0.258; in [10], 0.669. The z-score in assay [4] was -0.621 (inactive).

Take `O=C1OCCC=C[C@H]2OC34C=CCN(c5ccc(Cl)cc5)C(=O)[C@H]3N(CCCCCO)C(=O)[C@@H]4C12` (stereo not given in full): the composite z-score was 1.87 in [1]; -0.0263 in assay [2]; 0.255 in assay [3]; -0.315 in assay [5]; 0.0788 in [6]; -0.935 in assay [7]. The composite z-score in assay [8] was -0.713; in assay [9], -0.172; in assay [10], 0.883. In assay [4], the z-score was -0.443 (inactive).

With `COC(=O)c1c(CC[C@@H](CO)NC(=O)N[C@H](Cn2cc(-c3ccccc3C)nn2)C(C)C)oc(C(C)=O)c1C(=O)OC`, the composite z-score in assay [1] was 0.404; in [2], -0.177; in [3], -0.076; in assay [5], 0.289; in assay [6], -0.79; in assay [7], -0.937. Also, the composite z-score in assay [8] was -0.806; in [9], -0.482; in assay [10], -0.252. Further, in assay [4], the z-score was -1.71 (inactive).

On to `C=CCOC(=O)[C@@H]1[C@H]2C(=O)O[C@H](c3ccccc3)[C@H](c3ccccc3)N2[C@H](c2ccc(OCCOC(=O)[C@H]3C[C@H]4C(=O)N[C@@H](CCCCN(C)C)C(=O)N4[C@H]3c3cccc(OCCO)c3)cc2)[C@@]12C(=O)Nc1ccc(I)cc12`, for which the composite z-score in assay [1] was 1.41; in [2], 0.097; in assay [3] it was -0.0926; in assay [5] it was 1.02; in assay [6] it was 1.32; in [7] it was 0.605. For the same compound, the values for the composite z-score in assay [8], in assay [9] and in assay [10] were 1.32, 0.626 and 0.208, respectively. Also, the z-score in assay [4] is 0.348 (inactive).

As to `O=C1NCC(=O)N2[C@@H]1C[C@@H](C(=O)O)[C@H]2c1ccc(O)cc1`, the composite z-score in [1] is 1.41; in assay [2] it was -0.0052; in assay [3], 0.128; in assay [5], 0.944; in assay [6] it was 1.32; in [7], -0.0519. For the same compound, the results for the composite z-score in assay [8], in assay [9] and in assay [10] were 1.37, 1.78 and 0.571, respectively. Further, the z-score in [4] was -0.22 (inactive).

Turning to `C[C@H]1C2=C3C(CC[C@H]4C(OCc5ccc(F)cc5C(F)(F)F)OC[C@](C)([C@@H]34)N(C(=O)OC(C)(C)C)C2)C(CO)C1CO` (stereo not given in full), the composite z-score in assay [1] was 0.0402; in assay [2] it was -0.0997; in assay [3] it was 0.984; in assay [5], -0.0455; in assay [6], 0.875; in assay [7] it was -0.249. The composite z-score in assay [8] is 0.885; in assay [9], -0.461; in assay [10], 1.09. Besides, the z-score in assay [4] was 0.509 (inactive).

`CC(C)NC(=O)[C@@]1(C)c2ccccc2C(=O)N(C(C)C)[C@H]1c1ccc(CO)cc1`: the composite z-score in assay [1] is 1.58; in assay [2] it was -0.123; in assay [3], 0.925; in assay [5], -1.09; in assay [6], -0.643; in assay [7] it was -1.68. In addition, the composite z-score is -0.673 in assay [8], -1.81 in assay [9] and -1.53 in [10]. In assay [4], the z-score was 0.0862 (inactive).

As to `Cc1c(NC(=O)/C(C#N)=C/C=C/c2ccccc2[N+](=O)[O-])c(=O)n(-c2ccccc2)n1C`, the composite z-score in assay [1] is 1.03; in [2], -0.0194; in assay [3], 0.147; in [5] it was 0.386; in assay [6] it was 0.417; in [7], 0.187. Moreover, the results for the composite z-score in assay [8], in assay [9] and in [10] were 0.71, 0.446 and 0.0089, respectively. In addition, the z-score in assay [4] is 4.71 (inactive).
